The values that follow come from PubChem BioAssay.

Active and inactive are the calls of the source.

Assay [1] concerns PRMT1 (protein arginine N-methyltransferase 1). Kind of assay: PRMT1 binders on small-molecule microarrays, primary screen, biochemical, small-molecule microarray, 635 nm fluorescence (AID 1088).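 Also: binding of Prmt1 protein to compounds spotted on small-molecule microarray slides.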 Particulars: small-molecule microarray binding, higher = more signal.
Assay [2] can be described thus: yeast growth modulation, basal conditions, primary screen, YJM789 clinical isolate, OD600, 24 h (AID 1089).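 Also: growth of clinical yeast isolate S. cerevisiae YJM 789 seeded 1000 cells per well; test concentration not given here.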 As to conditions: S. cerevisiae YJM789 growth, higher = more signal, called active from +8 up or from −8 down.
The nature of assay [3]: fission yeast growth modulation, primary screen, strain 972, OD600, 24 h, no modulator (AID 1090).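 Also: basal condition with compound alone and no growth modifier present; test concentration not given here.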 Particulars: S. pombe 972 growth, higher = more signal, called active from +8 up or from −8 down.
A short description of assay [4]: S. cerevisiae growth modulation with rapamycin, primary screen, strain BY4716, OD600, 96 h (AID 1091). Also: test concentration not given here. As to conditions: higher = more signal, called active from +8 up or from −8 down.
Assay [5] has as its target Torsin-1A-interacting protein 2 (Homo sapiens) (UniProt Q8NFQ8). Briefly: LULL1 binders on small-molecule microarray, primary screen, cell lysate, human LULL1 lysate, 635/667 nm fluorescence (AID 1092).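 Also: probe is lysate of COS7 cells overexpressing human LULL1; score merges per-feature 667 nm fluorescence with signal-to-noise.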 Particulars: hLULL1 lysate binding, 635 nm fluorescence, higher = more signal.
The nature of assay [6]: E. coli growth modulation, two-sided OD650, primary screen, E. coli filamentation project, strain DRC41, 24 h (AID 1093).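 Also: MC1000 strain lacking acrAB efflux and sulA so SOS filamentation is blocked; test concentration not given here.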 As to conditions: OD650, 24 h, higher = more signal, called active from +8 up or from −8 down.
Assay [7] in a line: small-molecule microarray binders of probe aLefty2, primary screen, biochemical, biotinylated probe, 635/667 nm fluorescence (AID 1094).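 Also: score merges spot fluorescence near 667 nm with spot signal-to-noise ratio.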 As to conditions: higher = more signal.
The subject of assay [8] is Noggin (protein binding on small-molecule microarray). Briefly: Noggin binders on small-molecule microarray, primary screen, biochemical, 635/667 nm fluorescence (AID 1095).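 Also: score merges 667 nm feature fluorescence with signal to noise over triplicate slides.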 As to conditions: 635 nm fluorescence, higher = more signal.
Assay [9] deals with Neurogenic locus notch homolog protein 3 (Homo sapiens) (UniProt Q9UM47). Briefly: NOTCH3 binders on small-molecule microarray, primary screen, biochemical, 635/667 nm fluorescence (AID 1096). Particulars: NOTCH3 binding, 635 nm fluorescence, higher = more signal.
Assay [10] can be described thus: small-molecule microarray binders of probe aEGFR, primary screen, biochemical, biotinylated probe, 635/667 nm fluorescence (AID 1097).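 Also: probe is a biotinylated anti-EGFR antibody binding compounds printed on slides; score combines fluorescence near 667 nm and signal to noise of each spot.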 As to conditions: higher = more signal.

Torsin-1A-interacting protein 2 (Homo sapiens), sequence (Q8NFQ8 whole entry, looked up): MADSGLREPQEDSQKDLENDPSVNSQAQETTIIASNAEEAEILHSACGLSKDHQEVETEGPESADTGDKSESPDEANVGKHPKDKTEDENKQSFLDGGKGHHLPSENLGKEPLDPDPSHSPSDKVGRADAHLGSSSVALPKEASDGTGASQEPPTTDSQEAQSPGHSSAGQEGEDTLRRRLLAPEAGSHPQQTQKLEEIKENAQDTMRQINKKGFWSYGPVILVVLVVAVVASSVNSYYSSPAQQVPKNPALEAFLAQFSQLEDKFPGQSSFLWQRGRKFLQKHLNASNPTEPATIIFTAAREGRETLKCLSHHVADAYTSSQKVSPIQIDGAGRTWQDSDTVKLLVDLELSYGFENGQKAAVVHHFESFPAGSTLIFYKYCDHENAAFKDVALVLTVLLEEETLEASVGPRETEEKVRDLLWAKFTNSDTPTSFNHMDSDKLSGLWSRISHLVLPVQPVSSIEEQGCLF
Neurogenic locus notch homolog protein 3 (Homo sapiens), sequence (Q9UM47 whole entry, looked up): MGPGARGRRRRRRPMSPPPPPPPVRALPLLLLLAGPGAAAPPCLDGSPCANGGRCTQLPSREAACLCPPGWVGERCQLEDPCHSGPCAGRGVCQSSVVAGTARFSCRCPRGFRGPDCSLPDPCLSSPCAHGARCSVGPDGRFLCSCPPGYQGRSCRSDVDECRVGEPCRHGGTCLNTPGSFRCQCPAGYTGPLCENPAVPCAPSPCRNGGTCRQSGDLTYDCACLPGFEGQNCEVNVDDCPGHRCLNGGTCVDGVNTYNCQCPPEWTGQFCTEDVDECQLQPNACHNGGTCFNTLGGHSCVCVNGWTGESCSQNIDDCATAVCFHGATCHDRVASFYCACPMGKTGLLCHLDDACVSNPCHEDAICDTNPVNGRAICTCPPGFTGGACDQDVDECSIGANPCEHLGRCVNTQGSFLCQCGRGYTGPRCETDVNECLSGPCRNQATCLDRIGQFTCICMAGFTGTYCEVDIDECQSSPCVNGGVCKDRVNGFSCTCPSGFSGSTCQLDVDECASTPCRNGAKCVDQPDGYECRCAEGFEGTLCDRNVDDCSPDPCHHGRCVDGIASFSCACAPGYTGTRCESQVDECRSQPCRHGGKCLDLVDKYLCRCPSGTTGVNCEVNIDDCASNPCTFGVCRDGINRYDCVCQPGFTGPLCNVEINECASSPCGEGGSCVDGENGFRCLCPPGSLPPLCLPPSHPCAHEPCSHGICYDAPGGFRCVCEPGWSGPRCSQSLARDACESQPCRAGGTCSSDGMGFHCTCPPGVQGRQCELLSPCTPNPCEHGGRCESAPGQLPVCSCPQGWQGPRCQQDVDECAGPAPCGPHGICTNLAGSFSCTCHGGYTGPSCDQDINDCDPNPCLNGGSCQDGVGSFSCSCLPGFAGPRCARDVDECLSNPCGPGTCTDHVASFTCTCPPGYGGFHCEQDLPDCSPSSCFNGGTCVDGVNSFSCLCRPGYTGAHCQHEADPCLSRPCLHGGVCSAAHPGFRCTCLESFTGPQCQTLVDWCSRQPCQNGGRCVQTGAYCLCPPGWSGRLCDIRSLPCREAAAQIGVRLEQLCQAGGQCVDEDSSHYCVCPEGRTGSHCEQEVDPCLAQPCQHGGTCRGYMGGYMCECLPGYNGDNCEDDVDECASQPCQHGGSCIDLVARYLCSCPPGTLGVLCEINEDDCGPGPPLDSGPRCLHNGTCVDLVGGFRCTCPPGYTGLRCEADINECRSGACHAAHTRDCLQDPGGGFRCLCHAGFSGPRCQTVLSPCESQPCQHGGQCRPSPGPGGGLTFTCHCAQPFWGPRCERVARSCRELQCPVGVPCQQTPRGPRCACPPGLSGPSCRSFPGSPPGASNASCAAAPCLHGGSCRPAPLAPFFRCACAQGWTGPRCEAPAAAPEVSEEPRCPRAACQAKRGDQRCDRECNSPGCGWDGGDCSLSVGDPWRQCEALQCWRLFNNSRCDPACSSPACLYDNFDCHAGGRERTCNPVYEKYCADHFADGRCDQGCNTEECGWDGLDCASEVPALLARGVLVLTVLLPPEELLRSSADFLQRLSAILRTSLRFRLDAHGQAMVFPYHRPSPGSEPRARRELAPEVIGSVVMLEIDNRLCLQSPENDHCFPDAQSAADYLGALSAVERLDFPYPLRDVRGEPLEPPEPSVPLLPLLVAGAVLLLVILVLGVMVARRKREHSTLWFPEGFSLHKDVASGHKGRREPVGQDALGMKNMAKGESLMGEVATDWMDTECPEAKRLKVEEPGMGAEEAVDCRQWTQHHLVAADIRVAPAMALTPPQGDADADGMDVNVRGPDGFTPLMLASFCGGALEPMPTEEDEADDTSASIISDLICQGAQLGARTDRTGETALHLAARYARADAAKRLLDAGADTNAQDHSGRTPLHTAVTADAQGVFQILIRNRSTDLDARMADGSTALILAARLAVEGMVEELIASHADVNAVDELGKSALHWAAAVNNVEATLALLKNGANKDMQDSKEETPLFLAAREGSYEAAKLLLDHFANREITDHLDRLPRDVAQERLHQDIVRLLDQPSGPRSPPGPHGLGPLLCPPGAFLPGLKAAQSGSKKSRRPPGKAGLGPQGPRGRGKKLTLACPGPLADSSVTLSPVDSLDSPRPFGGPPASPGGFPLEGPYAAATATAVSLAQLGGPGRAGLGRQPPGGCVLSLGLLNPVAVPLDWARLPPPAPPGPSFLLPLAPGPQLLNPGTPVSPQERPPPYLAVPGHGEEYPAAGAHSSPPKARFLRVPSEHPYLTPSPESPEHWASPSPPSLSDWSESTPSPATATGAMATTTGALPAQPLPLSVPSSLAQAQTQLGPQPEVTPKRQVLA

For the compound `[N-]=[N+]=Nc1ccccc1C[C@]1(C(=O)NCCN2CCOCC2)COC(c2ccc(OCCCO)cc2)=N1`, the composite z-score is 1.29 in assay [1]; 3.03 in assay [5]; 0.194 in assay [7]; 0.0424 in assay [8]; 0.0221 in [9]; 0.0433 in assay [10]. Further, the z-score was -0.877 (inactive) in assay [2], -2.27 (inactive) in assay [3], -1.46 (inactive) in assay [4] and 2.56 (inactive) in [6].
Consider `COc1ccc([C@H]2OC[C@@H]3C[C@H](Cc4ccccc4)C(=O)N32)cc1`, for which the composite z-score is -0.476 in assay [1]; 0.449 in assay [5]; -0.155 in assay [7]; 0.614 in assay [8]; 0.363 in assay [9]; -0.0978 in [10]. The z-score in [2] is 1.35 (inactive); in assay [3], -2 (inactive); in assay [4] it was 0.861 (inactive); in [6], -0.238 (inactive).
For the compound `CCCC[C@@H](O)C1=C(COC)C[C@H]2C(=O)N(Cc3ccccc3)C(=O)[C@H]2[C@H]1CO`, the composite z-score in assay [1] is 0.831; in [5], 0.113; in [7], -0.241; in assay [8], 1.18; in [9] it was 0.788; in assay [10], -0.113. In addition, the z-score in assay [2] was 0.332 (inactive); in assay [3], -0.677 (inactive); in assay [4], 0.719 (inactive); in assay [6], 0.649 (inactive).
`C=CCNC(=O)[C@@H]1[C@H]2C(=O)O[C@H](c3ccccc3)[C@H](c3ccccc3)N2[C@H](c2ccccc2OCCO)[C@@]12C(=O)Nc1ccc(C#CCC(C(=O)OC)C(=O)OC)cc12`: the composite z-score is 1.45 in assay [1]; 1.77 in assay [5]; -0.366 in [7]; 0.0639 in assay [8]; 1.07 in assay [9]; -0.24 in assay [10]. Moreover, the z-score in [2] is 1.13 (inactive); in [3], 1.19 (inactive); in assay [4], 3.72 (inactive); in [6] it was -0.736 (inactive).
Regarding `O[C@@H](Cc1ccccc1)[C@@H](/C=C/C1CC1)N(CC#Cc1ccccc1)Cc1ccccc1Br`, the composite z-score was -0.0917 in [1]; 0.461 in [5]; 0.0166 in assay [7]; -1.33 in assay [8]; -0.817 in assay [9]; -0.339 in assay [10]. The z-score in [2] was 0.298 (inactive); in assay [3], 0.398 (inactive); in assay [4], 1.43 (inactive); in assay [6] it was 0.247 (inactive).
For the compound `C=CCC(OC(C)=O)[C@@H]1[C@@H](N(Cc2ccc(-c3ccccc3)cc2)C(=O)c2ccc(-c3ccccc3)cc2)c2cc(OCCCO)ccc2N1C(=O)c1ccc2ccccc2c1` (stereo not given in full), the composite z-score in assay [1] is 0.636; in assay [5], 1.17; in [7], 0.0008; in assay [8] it was 0.479; in [9], 0.306; in assay [10], -0.0531. The z-score in assay [2] was -0.737 (inactive); in assay [3], 0.109 (inactive); in [4], -0.38 (inactive); in assay [6], -0.728 (inactive).
For `C[N+](C)(C)CCCC[C@@H]1NC(=O)[C@@H]2C[C@H](C(=O)NCCCCCCN)[C@H](c3cccc(OCCO)c3)N2C1=O`, the composite z-score in assay [1] was found to be 1.45; in assay [5], 2.44; in [7], 1.26; in assay [8], 0.47; in assay [9], 0.748; in assay [10] it was 0.617. Besides, the z-score in [2] is -0.344 (inactive); in assay [3] it was -4.23 (inactive); in assay [4], -0.244 (inactive); in [6], 0.0037 (inactive).
With `CC(C)[Si]1(C(C)C)OCc2cc(C3CC3)nc(-c3ccc(Oc4ccccc4)cc3)c21`, the composite z-score in assay [1] is -0.834; in [5], -0.229; in [7], -0.13; in [8], -0.27; in assay [9] it was -0.488; in assay [10], -0.062. Besides, the z-score in [2] is 1.95 (inactive); in assay [3], 1.12 (inactive); in assay [4] it was 2.1 (inactive); in assay [6] it was -0.26 (inactive).
As to `O=C(NCCN1CCOCC1)[C@@H]1c2ccccc2C(=O)N(Cc2ccccc2Cl)[C@H]1c1ccc(CO)cc1`, the composite z-score in assay [1] was -0.7; in assay [5], -0.201; in assay [7] it was -0.547; in assay [8], -1.31; in assay [9] it was -1.4; in assay [10] it was -0.362. In addition, the z-score is 0.506 (inactive) in assay [2], 0.545 (inactive) in assay [3], -0.214 (inactive) in [4] and 0.561 (inactive) in assay [6].
As to `CCOC(=O)C1=C[C@@H](c2ccccc2)N(S(=O)(=O)c2ccc(C)cc2)[C@H]1c1ccc(OC)cc1`, the composite z-score was 1.24 in [1]; 2.71 in assay [5]; 0.338 in [7]; 0.221 in [8]; 1.14 in assay [9]; 0.756 in assay [10]. Besides, the z-score in [2] was -1.13 (inactive); in [3], 1.29 (inactive); in assay [4], 0.698 (inactive); in [6] it was -0.685 (inactive).
For the compound `C=C(C(=O)CC[C@H](OC(=O)c1ccccc1-c1ccccc1C(=O)O)c1cccc(OCCO)c1)C(C)C`, the composite z-score in assay [1] is 0.0697; in assay [5] it was -0.138; in [7], -0.191; in assay [8] it was 0.437; in assay [9], 0.324; in assay [10], -0.18. The z-score in assay [2] is 0.521 (inactive); in assay [3], -0.561 (inactive); in assay [4], -0.518 (inactive); in assay [6] it was -0.164 (inactive).
For the compound `CC(=O)NCCCC[C@@H]1NC(=O)[C@@H]2C[C@H](C(=O)NCCCCCN)[C@H](c3ccc(O)cc3)N2C1=O`, the composite z-score turned out to be 1.32 in assay [1]; 2.25 in assay [5]; 0.5 in [7]; 0.61 in assay [8]; 1.14 in assay [9]; 0.328 in [10]. For the same compound, the z-score in assay [2] is 0.0163 (inactive); in assay [3] it was -0.747 (inactive); in assay [4] it was 0.536 (inactive); in assay [6], 2.29 (inactive).
Take `CC(=O)N1CC2(CC2)CC1c1ccccc1` (stereo not given): the composite z-score was found to be 0.594 in assay [1]; 1.19 in assay [5]; 0.0423 in assay [7]; 0.423 in assay [8]; 0.251 in assay [9]; 0.0986 in assay [10]. Besides, the z-score was -0.999 (inactive) in assay [2], 0.661 (inactive) in assay [3], 0.218 (inactive) in [4] and 0.0425 (inactive) in assay [6].
In the case of `CC(C)[Si](C#CCCCC#N)(O[C@H](c1ccccc1)c1cn(Cc2ccccc2)nn1)C(C)C`, the composite z-score was 1.36 in [1]; 0.573 in [5]; -0.119 in assay [7]; 0.509 in assay [8]; 1.09 in assay [9]; -0.0681 in assay [10]. Moreover, the z-score is -1.45 (inactive) in assay [2], -2.74 (inactive) in assay [3], -2.8 (inactive) in assay [4] and 1.84 (inactive) in [6].
As to `CC[C@@H]1C=C(C(=O)O)[C@H](c2ccccc2)N1S(=O)(=O)c1ccc(C)cc1`, the composite z-score in [1] is 0.598; in assay [5] it was 2.87; in assay [7] it was 0.262; in assay [8], 0.103; in [9], 0.981; in assay [10], 0.0638. Also, the z-score in assay [2] is -1.14 (inactive); in [3] it was 0.231 (inactive); in [4] it was -0.12 (inactive); in assay [6] it was -0.749 (inactive).
